DT40 TDP1 CPT: DT40-hTDP1 cell growth loss with CPT | Potency, µM (doses to about 46.2 µM), most hits filed as inhibitors | 420,000 tested, 12% active | chicken DT40 Tdp1-/-;hTDP1 cells + 20 nM CPT, ATP luminescence, 48 h | AID 686979; also: nearly all actives have a fitted effect of over 55% in size
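Chicken DT40 Tdp1-/- cells complemented with human TDP1, 400 cells/well, exposed to compounds plus 20 nM camptothecin for at least 48 h at 37 C; viability read as ATP content by CellTiter-Glo luminescence.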
IL-1B inflam inh: blocks inflammasome-driven IL-1 beta release; THP-1 LPS/ATP IL-1B secretion, AlphaLISA, 16 h; stronger effect = lower value; activity change, % at 57.5 µM; 360,000 tested, 4.7% active; in the data active = activity change below about -50%; inconclusive = mostly about -30% to -49%
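THP-1 cells pretreated 1 hr with compounds (up to 57.5 uM final), then stimulated with LPS (250 ng/mL final) plus ATP (1.25 mM final); secreted IL-1B measured by AlphaLISA after 16 hr, decreased signal indicating inhibition.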
HT1080 IDH1KD tx: kills HT-1080 cells with IDH1 knockdown; HT-1080 IDH1 knockdown viability, ATP luminescence, 48 h; Potency, µM (titrated, usually from 46.1 µM), hits mostly cytotoxic; 360,000 tested, 2% active
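Using the IDH1-knockdown HT-1080 line run in the same batch and compound series as the NT line, viability after 48 h at 37 °C was determined by CellTiter-Glo luminescence and expressed as % activity.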
HT1080-NT tox: kills 2HG-producing HT-1080-NT fibrosarcoma cells; 360,000 tested, 1.6% active; Potency, µM (series often up to 46.1 µM), most hits filed as cytotoxic; AID 686970; HT-1080-NT fibrosarcoma viability, CellTiter-Glo ATP luminescence, 48 h;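 also: NT is the 2HG producing partner of a matched IDH1 knockdown line; nearly all actives have a fitted effect of over 55% in size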
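Compounds were tested in concentration-response format on HT-1080-NT cells for 48 hours at 37 degrees C. Cell viability came from CellTiter-Glo luminescence; curves were classified by r2, response magnitude and activity.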
TDP1 cell noCPT: qHTS for Inhibitors of human tyrosyl-DNA phosphodiesterase 1 (TDP1): qHTS in cells in absence of CPT. Potency, µM (doses to about 46.2 µM), usual class: inhibitors. 420,000 tested, 15% active. AID 686978, 2013. DT40 Tdp1-/- hTDP1 cells, no CPT, ATP luminescence, 48 h; also: nearly all actives have a fitted effect of over 55% in size
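A cellular qHTS used chicken DT40 cells lacking endogenous Tdp1 but carrying stably transfected human TDP1. Compounds were applied without camptothecin, and cell growth kinetics were judged by ATP-dependent luminescence after ≥48 hr.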
Large screens that a line does not name were inactive; ! = not active in a repeat. Rows were chosen to be rich in hits. Some 19% of all compounds tested hit in one or more screens of this group. Unless noted, calls follow the shape of the dose curve; as a rule, active = well fitted curve in the direction sought with a large enough effect; inconclusive = small, poorly fitted or top-dose-only effect, or another doubt; inactive = no such curve, though single readings can be large; an effect the other way counts as inactive or inconclusive.

CN(C)c1ccc(C=NN2C(=O)CSC2=S)c(Cl)c1	DT40 TDP1 CPT inconclusive
COc1ccc(-n2nc([N+](=O)[O-])c(=NC3CCN(Cc4ccccc4)CC3)n2O)cc1	DT40 TDP1 CPT 16.4µM, TDP1 cell noCPT 14.6µM
O=C(CSc1nnc(-c2ccc(O)cc2)n1Cc1ccco1)c1ccccc1	TDP1 cell noCPT inconclusive
O=C(c1cnc2ccccc2n1)N1CCN(c2ccc(C(F)(F)F)cn2)CC1	none
COc1ccccc1-c1ccc(/C=C2/C=C(C)OC2=O)o1	DT40 TDP1 CPT 13µM, TDP1 cell noCPT 10µM
COc1ccc(/C=N/N2CCN(c3ccccc3)CC2)cc1Br	IL-1B inflam inh -55
COc1ccccc1CCNC(=O)CCc1c(C)c2cc3c(C)c(C)oc3cc2oc1=O	DT40 TDP1 CPT 18µM, TDP1 cell noCPT 16µM (no result: IL-1B inflam inh, HT1080 IDH1KD tx, HT1080-NT tox)
CCOc1ccccc1NC(=O)C(NC(=O)C1CCC(C)CC1)C(C)C (stereo not drawn)	none
O=C1C=C(c2cccc(O)c2)CCC1	none
O=C(O)COc1ccccc1/C=N/NC(=O)c1cc(-c2ccccc2)nc2ccccc12	none
CCCc1nnc(SCC(=O)Nc2nnc(CC)s2)n1CC1CCCO1 (stereo not drawn)	none
CC(Cc1cccnc1)NC(=O)c1cc(COc2ccc(F)cc2Cl)on1 (stereo not drawn)	DT40 TDP1 CPT 21µM, TDP1 cell noCPT 23µM
O=C(Nc1nnc([C@H]2C[C@H](O)[C@@H](CO)O2)s1)c1cccc(OC(F)(F)F)c1	none
CCN(CC)S(=O)(=O)c1cccc(-n2c(O)c(C=Nc3ccccc3C(=O)O)c3ccccc3c2=O)c1	DT40 TDP1 CPT 4.1µM, HT1080 IDH1KD tx inconclusive, HT1080-NT tox inconclusive, TDP1 cell noCPT 2.1µM
CCOC(=O)c1sc2nc(C)nc(N3CCN(c4ncccn4)CC3)c2c1C	DT40 TDP1 CPT inconclusive, TDP1 cell noCPT 14.6µM
CCOc1cc(/C=C2\C(=O)N(CCc3ccc(OC)c(OC)c3)C(C)=C2C(=O)OC)ccc1O	DT40 TDP1 CPT inconclusive, IL-1B inflam inh inconclusive, TDP1 cell noCPT 23.1µM
NC(=O)c1c(NC(=O)Cc2ccccc2)sc2c1CCN(Cc1ccccc1)C2	DT40 TDP1 CPT 12µM, TDP1 cell noCPT 13µM
CC1CCN(C(=O)c2ccc3c(c2)N(Cc2ccccc2)C(=O)c2ccccc2S3(=O)=O)CC1	DT40 TDP1 CPT inconclusive, TDP1 cell noCPT 16.4µM (no result: IL-1B inflam inh, HT1080 IDH1KD tx, HT1080-NT tox)
CC(C)C[C@@H]1COc2cccc(N3CCC[C@H]3CO)c2S(=O)(=O)N1	none
O=C1C=C(c2ccc3ncccc3c2)C[C@@H](c2ccc(F)cc2)C1	DT40 TDP1 CPT inconclusive, TDP1 cell noCPT inconclusive
CCOC(=O)[C@]12CCCC=C1N(Cc1ccc3c(c1)OCO3)C(=O)[C@H](CC(=O)NCc1cccc(C(F)(F)F)c1)C2	DT40 TDP1 CPT inconclusive, HT1080 IDH1KD tx 16.4µM, HT1080-NT tox 10.3µM, TDP1 cell noCPT 16.4µM
CCCCCNC(=O)C(c1ccc(-c2ccccc2)cc1)n1c(=O)c(-c2cc3ccccc3[nH]2)nc2ccccc21 (stereo not drawn)	none
COc1cc(C(O)c2nc(/C=C/c3ccccc3)cs2)ccc1F (stereo not drawn)	DT40 TDP1 CPT 18µM, HT1080 IDH1KD tx inconclusive, TDP1 cell noCPT inconclusive
Cc1c(CC(=O)NCc2ccccc2)c(=O)oc2c(C)c(O)ccc12	DT40 TDP1 CPT 13µM, TDP1 cell noCPT 13µM (no result: IL-1B inflam inh, HT1080 IDH1KD tx, HT1080-NT tox)
COc1ccc(C(=O)NCCNc2nc3cc(C)cc(C)c3cc2C#N)cc1	DT40 TDP1 CPT inconclusive, HT1080 IDH1KD tx inconclusive, HT1080-NT tox inconclusive, TDP1 cell noCPT inconclusive
Cc1ccc(NC(=O)Cn2c(=O)n(CCCCCC(=O)NCc3ccc(F)cc3)c(=O)c3sccc32)cc1C	DT40 TDP1 CPT inconclusive, TDP1 cell noCPT 6.5µM (no result: IL-1B inflam inh, HT1080 IDH1KD tx, HT1080-NT tox)
CCOc1ccc(C(=O)COC(=O)Cn2cnc3c2c(=O)n(C)c(=O)n3C)cc1	none
COc1ccc(C(=O)N/N=C/c2ccc(OC)c(COc3ccc(F)cc3F)c2)cc1	DT40 TDP1 CPT inconclusive, TDP1 cell noCPT 18.4µM
COC(=O)C1=C(NC(=O)c2ccc(C)c(C)c2)CCS1	TDP1 cell noCPT inconclusive
CC(O)CN(CCN(CC(C)O)CC(C)O)CC(C)O (stereo not drawn)	none (no result: IL-1B inflam inh, HT1080 IDH1KD tx, HT1080-NT tox)
CN=C1N(C)C[C@@H]2[C@@H]3C(=O)N(C)C(=O)[C@@H]3[C@](C)(C(=O)OC)N12	TDP1 cell noCPT inconclusive
O=c1cc(CCl)[nH]c2nc3ccccc3n12	IL-1B inflam inh -56, HT1080 IDH1KD tx inconclusive, HT1080-NT tox 18µM
COc1ccc(C(C(=O)NC2CCCCC2)N(C(=O)c2sc(C)nc2C)c2ccccc2)cc1 (stereo not drawn)	none
CCOc1ccc2nc3sc(C(=O)N4CCOCC4)c(N)c3cc2c1	IL-1B inflam inh inconclusive, TDP1 cell noCPT inconclusive
COc1ccc(-c2ccc(C(=O)Nc3cccc(C(F)(F)F)c3)c3occc23)c(C)c1	DT40 TDP1 CPT 23.1µM, TDP1 cell noCPT 20.6µM
COc1ccc(C(=O)N[C@H](C(=O)Nc2cccc(S(=O)(=O)N3CCOCC3)c2)C(C)C)cc1	IL-1B inflam inh inconclusive, TDP1 cell noCPT 18µM
Cc1ccc(NC(=O)CN2C(=O)CC(c3ccc(F)cc3)=Nc3ccccc32)cc1F	DT40 TDP1 CPT 12µM, TDP1 cell noCPT 12µM (no result: IL-1B inflam inh, HT1080 IDH1KD tx, HT1080-NT tox)
COc1ccc(NS(=O)(=O)c2cccc3cccnc23)cc1	none
CCCCn1nnnc1SCC(=O)c1cc(Cl)ccc1OC	IL-1B inflam inh -57
CCCOc1ccc(C(=O)Nc2ccc3c(c2)OCO3)cc1	HT1080 IDH1KD tx inconclusive
CCOc1ccc(NC(=O)CN2CCN(CC(=O)Nc3ccc(C(N)=O)cc3)CC2)cc1	none
Cc1cccc(C(=O)N[C@H](C(=O)Nc2ccc(C)c(S(=O)(=O)N3CCOCC3)c2)C(C)C)c1	DT40 TDP1 CPT inconclusive, TDP1 cell noCPT inconclusive
Cn1ncc(N=Cc2ccccc2)c1C(N)=O	none
Cc1ccccc1C(=O)N(CC(=O)Nc1sc(C)c(C)c1C(N)=O)C1CCCC1	DT40 TDP1 CPT inconclusive, TDP1 cell noCPT 14.6µM
COc1ccc([C@H]2CC(=O)C=C(c3ccccc3C(F)(F)F)C2)cc1	none
Fc1ccc(SCCc2ccncc2)cc1	DT40 TDP1 CPT inconclusive, TDP1 cell noCPT 18µM!
CC(OC(=O)c1ccc(-c2ccc(O)cc2)cc1)C(=O)NC1CCCCC1C (stereo not drawn)	TDP1 cell noCPT inconclusive
Cc1ccc[n+](-c2[nH]c(=O)sc2/C=N/NC(=O)c2ccccc2[O-])c1	none
COc1ccc(C2CC(c3ccccc3)=NN2S(=O)(=O)c2ccc(C)cc2)c(OC)c1 (stereo not drawn)	DT40 TDP1 CPT 8.2µM, TDP1 cell noCPT 7.31µM
